Results: PubChem BioAssay
Several values for one entry are separate records, joined by “and”; a condition that tells them apart may be missing. Identical values can stand only once. Activity calls are given as the source filed them.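 The calls were made as follows, unless noted: active = compounds whose cell count with miR-34 switched on is under 0.7 times the count with it off; inactive = the rest.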

Columns and labels:
[1] = EMT-state selective cytotoxicity in co-culture – imaging, PC-3E GFP, TEM4-18 mCherry, primary screen (AID 1345086;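 active = compounds killing one labelled cell type while sparing the other, by normalised counts and ratio limits, not self-fluorescent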;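 as to all read-outs here: cells exposed to compound for 72 h before imaging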;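 as to red/green cell ratio (normalised): normalised mesenchymal count divided by normalised epithelial count so high means epithelial killing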); conditions: PC-3E GFP / TEM4-18 mCherry co-culture, imaging cell counts, at 1 µM; for red/green cell ratio (normalised): actives lie on both sides, counts scaled to control wells, 1 = unselective
[2] = viability loss with induced miR-34 in A549 – imaging, A549 dox-inducible miR-34, nuclei and caspase counts, primary screen (AID 1347080); conditions: A549 miR-34 inducible, Hoechst nuclei count, 48 h
[3] = compounds altering circadian rhythm period length – cell-based, LOPAC library, luminescence reporter (AID 2774; call rule not given here;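 also: values are relative to mean of DMSO wells on each plate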); conditions: circadian reporter cells, at 7 µM, actives lie on both sides
[4] = tested on: Hepatitis C virus NS3 helicase; experiment: blockers of NS3h binding to ssDNA – biochemical, fluorescence polarization, LOPAC1280 library, primary screen (AID 687035; in the data active = inhibition above about 37%); conditions: Purified HCV NS3 helicase, Cy5-dT15 ssDNA binding fluorescence polarization; stronger effect = higher value; concentration not given here
[5] = compounds altering Cy5-DNA-NS3h complex signal – biochemical, LOPAC1280, artefact control for HCV NS3 helicase inhibitor project (AID 687037; call rule not given here); conditions: Cy5-DNA-NS3h complex fluorescence interference counterscreen
[6] = blockers of cellular phospholipid synthesis – cell-based, LOPAC library, screen 4, primary screen (AID 1347384; call rule not given here); conditions: animal cells, phospholipid biosynthesis inhibition screen; at 10 µM
[7] = galactose survival enhancers in mitochondrial complex I cybrids – cell-based, galactose medium, ATP luminescence, primary screen (AID 1645843;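 active = z-score of at least 1.8 in each of two replicates, scored against plate mean and spread of sample wells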;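 also: positive z means more ATP and so rescue of galactose-driven cybrid death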); conditions: complex I mutant cybrid cells, 72 h, stronger effect = higher value
[8] = P. berghei load reduction in hepatocytes – cell-based, HepG2, luciferase luminescence, HepG2 viability, primary screen (AID 624349; in the data active = parasite load remaining mostly below about 12%, no sharp cut-off; inactive = mostly above about 10%;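 also: 100% = mean of DMSO negative control wells on the same plate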); conditions: P. berghei liver stage in HepG2, luciferase luminescence, concentration not given here; parasite load remaining: stronger effect = lower value; viability: measured here: HepG2 viability without parasites
[9] = MELAS cybrid and Rieske KO viability enhancers – cell-based, MELAS cybrids, Rieske KO mouse fibroblasts, CellTiter-Glo, primary screen (AID 1508586;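 active = mean z-score across replicates of 1.96 or higher in either the MELAS or the Rieske mutant cell line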;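 also: z relative to plate mean and SD of compound and empty wells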); conditions: low glucose
[10] = biological target: NAD(+) hydrolase SARM1 (Homo sapiens) (UniProt Q6SZW1); experiment: blocking NAD cleavage by SARM1 SAM-TIR – cell lysate, NAD-Glo luminescence (AID 1508614;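 active = compound whose remaining NAD level is above about 45 nM, limit read from the data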;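 also: higher remaining NAD means stronger inhibition of SARM1 NADase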); conditions: SAM-TIR HEK293T lysate NADase, at 1 µM, stronger effect = higher value
[11] = biological target: Mitogen-activated protein kinase 7 (Homo sapiens) (UniProt Q13164); experiment: Gal4-ERK5 driven luciferase induction – cell-based, HTS, primary screen (AID 1508626;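 active = luciferase signal above three times the same-plate solvent-only control wells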;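 also: luciferase driven by Gal4-ERK5 fusion binding five Gal4 sites before minimal TATA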); conditions: HeLa Gal4-ERK5 transactivation, 18 h, at 5 µM, stronger effect = higher value
[12] = compounds altering viability of human ES cells (AID 493140; call rule not given here;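 also: cells exposed to compounds for four days before counting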); conditions: human embryonic stem cell survival screen; stronger effect = higher value
[13] = measured here: epithelial PC-3E GFP cell survival
[14] = measured here: mesenchymal TEM4-18 mCherry cell survival
[15] = stronger effect = lower value, cell number ratio, induced over uninduced
[16] = measured here: relative caspase fold change +Dox/-Dox
[17] = measured here: total cells with miR-34 induction, stronger effect = lower value
[18] = measured here: total cells without miR-34 induction
[19] = MELAS cybrid survival, CellTiter-Glo 48 h, stronger effect = higher value
[20] = Rieske KO mouse fibroblast survival, CellTiter-Glo 72 h

Sequence of Mitogen-activated protein kinase 7 (Homo sapiens) (Q13164 whole entry, looked up, the tested form may be a part): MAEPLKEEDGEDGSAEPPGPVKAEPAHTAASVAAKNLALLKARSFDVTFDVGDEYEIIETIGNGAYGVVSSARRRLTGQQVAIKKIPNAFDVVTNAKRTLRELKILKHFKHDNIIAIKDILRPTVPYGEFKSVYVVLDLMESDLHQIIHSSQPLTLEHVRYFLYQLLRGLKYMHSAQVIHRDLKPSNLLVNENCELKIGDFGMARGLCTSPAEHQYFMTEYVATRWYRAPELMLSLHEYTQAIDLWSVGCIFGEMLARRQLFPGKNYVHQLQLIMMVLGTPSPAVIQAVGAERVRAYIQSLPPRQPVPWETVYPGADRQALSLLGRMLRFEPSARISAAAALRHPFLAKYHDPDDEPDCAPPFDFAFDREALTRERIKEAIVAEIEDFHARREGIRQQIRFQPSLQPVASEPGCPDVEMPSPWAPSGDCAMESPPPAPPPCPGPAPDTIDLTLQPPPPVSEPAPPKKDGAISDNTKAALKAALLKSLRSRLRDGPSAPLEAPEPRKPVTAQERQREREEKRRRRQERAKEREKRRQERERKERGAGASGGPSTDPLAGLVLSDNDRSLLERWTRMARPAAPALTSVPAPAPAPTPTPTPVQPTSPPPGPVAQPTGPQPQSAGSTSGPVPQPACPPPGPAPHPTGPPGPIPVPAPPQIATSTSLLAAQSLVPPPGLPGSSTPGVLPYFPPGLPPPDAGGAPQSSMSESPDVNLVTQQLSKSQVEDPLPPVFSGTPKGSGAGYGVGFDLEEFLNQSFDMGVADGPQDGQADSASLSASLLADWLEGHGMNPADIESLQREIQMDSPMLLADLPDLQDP
Sequence of NAD(+) hydrolase SARM1 (Homo sapiens) (Q6SZW1 whole entry, looked up, the tested form may be a part): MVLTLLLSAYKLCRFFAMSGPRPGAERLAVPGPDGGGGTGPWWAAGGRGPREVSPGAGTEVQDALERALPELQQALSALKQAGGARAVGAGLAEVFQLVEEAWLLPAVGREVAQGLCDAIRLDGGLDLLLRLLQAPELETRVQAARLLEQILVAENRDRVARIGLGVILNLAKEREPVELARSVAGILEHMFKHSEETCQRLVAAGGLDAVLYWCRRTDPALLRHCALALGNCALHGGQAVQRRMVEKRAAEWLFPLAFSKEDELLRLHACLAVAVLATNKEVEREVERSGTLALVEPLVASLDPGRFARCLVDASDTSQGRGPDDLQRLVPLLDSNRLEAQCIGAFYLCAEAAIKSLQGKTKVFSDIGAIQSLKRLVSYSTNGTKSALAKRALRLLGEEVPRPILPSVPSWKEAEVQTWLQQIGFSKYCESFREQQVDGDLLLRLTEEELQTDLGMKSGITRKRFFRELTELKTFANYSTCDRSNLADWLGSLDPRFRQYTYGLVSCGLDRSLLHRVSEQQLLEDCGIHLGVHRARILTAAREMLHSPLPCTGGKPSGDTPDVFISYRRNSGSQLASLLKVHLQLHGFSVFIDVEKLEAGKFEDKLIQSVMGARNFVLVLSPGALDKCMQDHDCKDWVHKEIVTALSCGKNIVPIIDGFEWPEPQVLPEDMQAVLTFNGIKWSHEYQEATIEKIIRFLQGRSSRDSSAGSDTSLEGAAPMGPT

Row | Compound | red/green cell ratio (normalised) [1] | normalised cell number [1, 13] | normalised cell number [1, 14] | fold change [2, 15] | fold change [2, 16] | cell count [2, 17] | cell count [2, 18] | period change [3] | inhibition [4] | fluorescence ratio (interference) [5] | outcome [6] | z-score [7] | parasite load remaining [8] | viability [8] | z-score [9, 19] | z-score [9, 20] | remaining NAD [10] | luciferase signal [11] | survival [12]
1 | CC(=O)OCC(=O)[C@@]1(O)[C@@H](C)CC2C3CCC4=CC(=O)C=C[C@]4(C)[C@@]3(F)[C@@H](O)C[C@@]21C (stereo partly specified) | 0.93 (inactive) | 1.21 | 1.13 | 0.963 (inactive) | 0.848 | 6280 | 6520 |  |  |  |  |  |  |  |  |  |  |  | 
2 | CN1C2CCC1CC(OC(=O)c1c[nH]c3ccccc13)C2 (stereo unspecified) | 1.09 (inactive) | 0.93 | 1.02 | 0.997 (inactive) and 0.976 (inactive) and 0.922 (inactive) | 1.28 and 0.664 and 2.09 | 10100 and 8850 and 6980 | 10100 and 9070 and 7570 | 0.005 h (inactive) | 0% (inactive) | 1 (inactive) | inactive | -0.34 (inactive) and 0.77 (inactive) |  |  |  |  |  |  | 
3 | O=[N+]([O-])O[C@@H]1CO[C@H]2[C@@H]1OC[C@@H]2O | 1.19 (inactive) | 1.15 | 1.37 | 0.933 (inactive) | 3.92 | 12300 | 13200 |  |  |  |  |  | 73.3% (inactive) | 93.9% | -0.228 (inactive) | 0.0347 | 12 nM (inactive) | 52 AU (inactive) | 
4 | CC(C)CC(N)=O | 0.8 (inactive) | 1.07 | 0.86 | 0.906 (inactive) and 0.908 (inactive) | 0.955 and 0.851 | 8450 and 8440 | 9330 and 9300 |  |  |  |  |  |  |  | -0.0903 (inactive) | -0.199 | 10 nM (inactive) |  | 
5 | CO/N=C(/C(=O)N[C@@H]1C(=O)N2C(C(=O)OCSC(=O)c3ccco3)=CCS[C@H]12)c1csc(N)n1 | 0.72 (inactive) | 1.31 | 0.94 | 0.907 (inactive) | 0.846 | 8470 | 9350 |  |  |  |  |  |  |  |  |  |  |  | 
6 | COc1cc([C@@H]2c3cc4c(cc3[C@H](O)C3COC(=O)[C@@H]32)OCO4)cc(OC)c1OC (stereo partly specified) | 1.07 (inactive) | 0.17 | 0.18 | 0.98 (inactive) | 1.04 | 1670 | 1710 | 0.2 h (inactive) | -3% (inactive) | 1 (inactive) | inactive | -0.545 (inactive) |  |  |  |  |  |  | 
7 | CC[C@H]1OC(=O)[C@H](C)[C@@H](O[C@H]2C[C@@](C)(OC)[C@@H](O)[C@H](C)O2)[C@H](C)[C@@H](O[C@@H]2O[C@H](C)C[C@H](N(C)C)[C@H]2O)[C@](C)(O)C[C@@H](C)[C@@H]2N[C@@H](COCCOC)O[C@H]([C@H]2C)[C@]1(C)O | 0.74 (inactive) | 1.25 | 0.93 | 0.867 (inactive) and 0.854 (inactive) | 0.963 and 2.6 | 8760 and 11500 | 10100 and 13500 |  |  |  |  |  | 193% (inactive) and 158% (inactive) and 59.8% (inactive) | 113% and 86.5% and 194% | -1.14 (inactive) | -0.393 | 10 nM (inactive) | 44 AU (inactive) | 
8 | C=C1CC2C3C=C(C)C4=CC(=O)CC[C@]4(C)C3CC[C@]2(C)[C@@]1(OC(C)=O)C(C)=O (stereo partly specified) | 1.26 (inactive) | 0.99 | 1.24 | 0.949 (inactive) | 1.45 | 4400 | 4640 |  |  |  |  |  |  |  |  |  |  |  | 
9 | CC1/C=C/C=C/C=C/C=C/C=C/C=C/C=C/C(O[C@@H]2O[C@H](C)[C@H](O)[C@@H](O)[C@@H]2N)CC(O)C(C(=O)O)C(O)CC(=O)CC(O)CC(O)CC(O)CC(=O)CCCC(=O)CC(=O)OC1C(C)CC(C)C(O)CC(=O)c1ccc(N)cc1 (stereo partly specified) | 0.94 (inactive) | 1.09 | 1.03 | 0.786 (inactive) | 1.31 | 5340 | 6790 |  |  |  |  |  |  |  |  |  |  |  | 
10 | CC(C)Cc1ccc([C@H](C)C(=O)O)cc1 | 0.85 (inactive) | 0.93 | 0.79 | 1.1 (inactive) and 0.885 (inactive) | 1.11 and 1.2 | 10400 and 9190 | 9420 and 10400 | -0.055 h (inactive) | -6% (inactive) | 0.9 (inactive) | inactive | 0.53 (inactive) | 89.2% (inactive) | 95.1% | 0.343 (inactive) | -0.398 | 26 nM (inactive) |  | 6.58 (inactive)
11 | CC(=O)c1ccc(S(=O)(=O)NC(=O)NC2CCCCC2)cc1 | 0.86 (inactive) | 0.99 | 0.85 | 1.04 (inactive) and 0.892 (inactive) and 0.85 (inactive) | 2.43 and 1.31 and 5.06 | 10800 and 8720 and 11600 | 10400 and 9780 and 13600 | -0.09 h (inactive) | -2% (inactive) | 1 (inactive) | inactive | 0.71 (inactive) | 38.7% (inactive) and 91.1% (inactive) and 69.3% (inactive) | 49.8% and 90.7% and 105% | 0.0376 (inactive) | -0.115 | 10 nM (inactive) | 44 AU (inactive) | 14 (inactive)
12 | CCNC1CN(CCCOC)S(=O)(=O)c2sc(S(N)(=O)=O)cc21 (stereo unspecified) | 0.72 (inactive) | 1.22 | 0.87 | 0.853 (inactive) | 0.647 | 8320 | 9750 |  |  |  |  |  |  |  | -0.247 (inactive) | -0.152 |  |  | 
13 | CC1=CC(=O)NS(=O)(=O)O1 | 1.16 (inactive) | 0.89 | 1.03 | 0.852 (inactive) and 0.934 (inactive) | 0.799 and 0.672 | 7390 and 8400 | 8680 and 8990 |  |  |  |  |  |  |  | -0.393 (inactive) | -0.0842 | 10 nM (inactive) |  | 
14 | CC(=O)[C@@]12O[C@](C)(c3ccccc3)O[C@@H]1CC1C3CCC4=CC(=O)CC[C@]4(C)C3CC[C@@]12C (stereo partly specified) | 1.21 (inactive) | 1.05 | 1.26 | 0.858 (inactive) | 1.15 | 5100 | 5940 |  |  |  |  |  |  |  |  |  |  |  | 
